Laboratory results published in PubChem BioAssay (Tox21).
Where “and” joins values, the source holds several entries; their conditions need not be identical. Identical values can stand only once. Inconclusive results are not listed. Calls of active or inactive are those of the source. Unless noted, the call rests on the fitted dose curve; in most records, active means well fitted curve in the direction sought with a large enough effect in the repeat runs; inconclusive means weak or mixed curves; inactive means no such curve, though single readings can be large; an effect the other way counts as inactive or inconclusive.

Columns and labels:
[1] = qHTS assay to identify small molecule agonists of the hypoxia (HIF-1) signaling pathway - cell viability counter screen (AID 1224844; calls by dose curve; further: nearly all actives have a fitted effect of over 50% in size)
How it was run: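 Cytotoxicity was measured in parallel with the HRE-driven beta-lactamase readout: after 17 hrs of compound exposure at 37C, HRE-bla ME-180 cells received CellTiter-Glo and luminescence was recorded 30 min later.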

[2] = qHTS assay to identify small molecule agonists of H2AX (AID 1224845; active means well fitted activation curve with a large enough effect in the signal ratio in the repeat runs, not every such curve was filed as active; the % refers to the signal ratio)
How it was run: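 Wild-type CHO-K1 cells plated overnight, then exposed 3 hr at 37C to compounds at 15 concentrations (0.76% DMSO). Lysed, then HTRF anti-pH2AX(S139)-cryptate/anti-H2AX-d2 detection after 24 hr at room temperature; emissions 665 and 620 nm.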

[3] = qHTS assay to identify small molecule agonists of the hypoxia (HIF-1) signaling pathway (AID 1224846; active means well fitted activation curve with a large enough effect in the signal ratio in the repeat runs, not every such curve was filed as active; the % refers to the signal ratio)
How it was run: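 Compounds from the Tox21 10K library, dissolved in DMSO, are tested for induction of a hypoxia response element–controlled beta-lactamase reporter in ME-180 cells. Exposure lasts 17 hrs at 37C after a 5 hr settling period, followed by CCF4-AM FRET substrate.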

[4] = qHTS assay to identify small molecule agonists of H2AX - cell viability counter screen (AID 1224847; calls by dose curve; further: top concentration of the series differs between compounds; nearly all actives have a fitted effect of over 30% in size)
How it was run: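 Cells plated first: CHO-K1, 1000 per well in 10% FBS medium, incubated overnight at 37C. Then 15-point compound titration added (final DMSO 0.76%) for 3 hr. Finally CellTiter-Glo added and luminescence read.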

[5] = qHTS assay to identify small molecule antagonists of the estrogen related receptor (ERR) signaling pathway from Tox21 library (AID 1224848); further: nearly all actives have a fitted effect of over 50% in size
How it was run: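 First, 2,000 ERR cells per well were plated and held 6 h at 37 C/5% CO2. Next, compounds in DMSO were pinned in and left 18 h at 37 C. Finally, ONE-Glo was added and luminescence read after 30 min at room temperature.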

[6] = qHTS assay to identify small molecule agonists of the estrogen related receptor (ERR) signaling pathway from Tox21 library (AID 1224849; calls by dose curve; further: nearly all actives have a fitted effect of over 15% in size); settings: ERR reporter cell line, ONE-Glo luciferase, 18 h; at 92.4 µM (top of the series)
How it was run: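 Cells carrying the ERR reporter were plated and allowed to settle for 6 h, exposed to library compounds for 18 h at 37 C, then lysed with ONE-Glo and luminescence measured.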

[7] = qHTS RealTime-Glo MT Cell Viability Assay in HepG2 cells - 24 hour (AID 1224867); further: nearly all actives have a fitted effect of over 50% in size
How it was run: (§1)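 Cell number in HepG2 cultures estimated from NanoLuc luminescence generated by metabolic reduction of a prosubstrate by living cells. The homogeneous, nonlytic format allowed repeated reads at 0, 8, 16, 24, 32 and 40 h of compound exposure.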

[8] = qHTS RealTime-Glo MT Cell Viability Assay in HEK293 cells - 32 hour (AID 1224868); further: top concentration of the series differs between compounds; nearly all actives have a fitted effect of over 50% in size
How it was run: (§2)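 Homogeneous bioluminescent viability format in HEK293 cells (600 cells/well). Following 5 h at 37 C/5% CO2, 23 nL compound was pintooled; the signal was measured repeatedly during 40 h incubation.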

[9] = A CellTox Green Cytotoxicity Assay to monitor cytotoxicity in HEK293 cells - 0 hour (AID 1224869); further: nearly all actives have a fitted effect of over 50% in size
How it was run: (§3)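 Cells (HEK293, 600/well) and dye reagent are dispensed together. After 5 h at 37 C, 23 nL compound is pinned in. Plates stay at 37 C for 40 h with fluorescence read at 0h, 8h, 16h, 24h, 32h and 40h.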

[10] = qHTS RealTime-Glo MT Cell Viability Assay in HepG2 cells - 40 hour (AID 1224870); further: nearly all actives have a fitted effect of over 50% in size
How it was run: (§4)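 HepG2 cells mixed with RealTime-Glo MT reagents (NanoLuc plus cell-permeant prosubstrate) were seeded at 600 cells/well, incubated 5 h at 37 C/5% CO2, then pinned with compounds in DMSO; nonlytic luminescence tracked viability during 40 h treatment.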

[11] = A CellTox Green Cytotoxicity Assay to monitor cytotoxicity in HEK293 cells - 40 hour (AID 1224871); further: nearly all actives have a fitted effect of over 45% in size
How it was run: as §3

[12] = qHTS RealTime-Glo MT Cell Viability Assay in HEK293 cells - 16 hour (AID 1224872)
How it was run: as §2

[13] = qHTS RealTime-Glo MT Cell Viability Assay in HepG2 cells - 8 hour (AID 1224873); further: nearly all actives have a fitted effect of over 55% in size
How it was run: as §4

[14] = qHTS RealTime-Glo MT Cell Viability Assay in HEK293 cells - 40 hour (AID 1224874); settings: RealTime-Glo luminescence; max response: stronger effect = lower value; further: nearly all actives have a fitted effect of over 50% in size
How it was run: (§5)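 Real-time viability in HEK293: signal arises when living cells convert a prosubstrate for NanoLuc in the medium, so luminescence tracks viable cell number. Compound (23 nL, DMSO) added 5 h post-seeding; kinetic reads at 0–40 h, 37 C.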

[15] = A CellTox Green Cytotoxicity Assay to monitor cytotoxicity in HEK293 cells - 24 hour (AID 1224875); further: nearly all actives have a fitted effect of over 45% in size
How it was run: as §3

[16] = A CellTox Green Cytotoxicity Assay to monitor cytotoxicity in HepG2 cells - 16 hour (AID 1224876); further: nearly all actives have a fitted effect of over 45% in size
How it was run: (§6)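 Cells and non-lytic dye reagent are dispensed together (600 HepG2 cells/well) and incubated 5 h before DMSO compound transfer. Kinetic fluorescence is then recorded in the same wells during 40 h at 37 C.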

[17] = qHTS RealTime-Glo MT Cell Viability Assay in HepG2 cells - 32 hour (AID 1224877); further: nearly all actives have a fitted effect of over 55% in size
How it was run: as §1

[18] = A CellTox Green Cytotoxicity Assay to monitor cytotoxicity in HepG2 cells - 40 hour (AID 1224879); further: nearly all actives have a fitted effect of over 40% in size
How it was run: as §6

[19] = qHTS RealTime-Glo MT Cell Viability Assay in HEK293 cells - 0 hour (AID 1224880); further: top concentration of the series differs between compounds; nearly all actives have a fitted effect of over 45% in size
How it was run: as §5

[20] = A CellTox Green Cytotoxicity Assay to monitor cytotoxicity in HepG2 cells - 24 hour (AID 1224878); further: nearly all actives have a fitted effect of over 45% in size
How it was run: as §6
On the % scale 0 is the no-effect control and ±100 the full control effect.

O=C1OC(=O)c2c(Cl)c(Cl)c(Cl)c(Cl)c21
inactive: Potency [1] | Potency [2] | outcome [3] | Potency [4] | Potency [5] | activity change, positive = activation [6] -24.8% | Potency [7] | Potency [8] | Potency [9] | Potency [10] | Potency [11] | Potency [12] | Potency [13] | max response [14] 1.44% | Potency [15] | Potency [16] | Potency [17] | Potency [18] | Potency [19]

O=Cc1ccc(CO)o1
inactive: Potency [1] | Potency [2] | outcome [3] | Potency [4] | Potency [5] | activity change, positive = activation [6] 0.746% and -3.97% | Potency [7] | Potency [8] | Potency [9] | Potency [10] | Potency [11] | Potency [12] | Potency [13] | max response [14] -0.203% and -12.4% | Potency [15] | Potency [16] | Potency [17] | Potency [20] | Potency [18] | Potency [19]

CCCCCCCCO
inactive: Potency [1] | Potency [2] | outcome [3] | Potency [4] | Potency [7] | Potency [8] | Potency [9] | Potency [10] | Potency [11] | Potency [12] | Potency [13] | max response [14] 2.5% and 9.18% | Potency [15] | Potency [16] | Potency [17] | Potency [20] | Potency [18] | Potency [19]

C=C1C[C@]23C[C@@]1(O)CC[C@H]2[C@@]12C=C[C@H](O)[C@@](C)(C(=O)O1)[C@H]2[C@@H]3C(=O)O
inactive: Potency [1] | Potency [2] | outcome [3] | Potency [4] | Potency [5] | activity change, positive = activation [6] 4.32% and 5.25% | Potency [7] | Potency [8] | Potency [9] | Potency [10] | Potency [11] | Potency [12] | Potency [13] | max response [14] 3.96% and 1.17% | Potency [15] | Potency [16] | Potency [17] | Potency [18] | Potency [19]

CC/C=C(\C(=O)N[C@@H]1C(=O)N2C(C(=O)OCOC(=O)C(C)(C)C)=C(COC(N)=O)CS[C@H]12)c1csc(N)n1
inactive: Potency [1] | Potency [2] | outcome [3] | Potency [4] | Potency [7] | Potency [8] | Potency [9] | Potency [10] | Potency [11] | Potency [12] | Potency [13] | max response [14] 11.8% and 8.9% | Potency [15] | Potency [16] | Potency [17] | Potency [20] | Potency [18] | Potency [19]

CCCCCC(C)=O
inactive: Potency [1] | Potency [2] | outcome [3] | Potency [4] | Potency [5] | activity change, positive = activation [6] 9.83% and 4.6% | Potency [7] | Potency [8] | Potency [9] | Potency [10] | Potency [11] | Potency [12] | Potency [13] | max response [14] 0.796% and 0.918% | Potency [15] | Potency [16] | Potency [17] | Potency [20] | Potency [18] | Potency [19]
